Screens: PubChem BioAssay, National Center for Advancing Translational Sciences (NCATS)
Shown are actives, neighbours in structure and some others; about 2.4% of the full set was active somewhere.
Pol beta inh-1: blocks human DNA polymerase beta activity; Pol beta primer extension/strand displacement, fluorescence kinetic; Potency, µM (doses to about 114 µM), inactives show at the top dose activity change, negative = inhibition, actives largely listed as inhibitors; P06746; AID 485314; actives 1.3% (n = 340,000); also: potency is read from the fitted curve at half-maximal effect; % is scaled to controls: 0 for no effect and ±100 for the full control effect
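Kinetic readout of DNA synthesis with strand displacement by Pol beta. Compound and 10 nM enzyme sit 15 min at room temperature; 50 nM substrate starts the reaction, read immediately and at 10 min.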
APEX1 inh: inhibitors of human APE1 endonuclease; Potency, µM (doses to about 65.8 µM), without a hit: at the top dose activity change, negative = inhibition, hits mostly inhibitors; AID 2517; recombinant APE1, TAMRA/BHQ-2 abasic DNA cleavage fluorescence; P27695; actives 0.35% (n = 350,000);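 also: potency is read from the fitted curve at half-maximal effect; plate controls were vehicle for no effect and reference inhibitor for full effect; nearly all actives have a fitted effect of over 55% in size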
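Measures dequenching upon AP-site incision of a 5'-TAMRA/3'-BHQ-2 THF-containing duplex, 50 nM; human APE1 0.75 nM after 15 min room-temperature exposure to compound; kinetic three-point read at one-minute spacing.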
Pol iota inh: inhibitors of human DNA polymerase iota. Q9UNA4. Pol iota fluorescent replication assay, 10 min. Potency, µM (series often up to 115 µM), without a hit: at the highest dose activity, negative = inhibition, most hits filed as inhibitors. actives 1% (n = 390,000). AID 588590; also: potency is read from the fitted curve at half-maximal effect
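Fluorescent replication assay read twice, at 0 min and 10 min after adding 50 nM (final) substrate. Enzyme (10 nM) and compounds were first incubated 15 min at room temperature; enzyme-free buffer wells were negative controls.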
GLS inhibitor: blocks human kidney-isoform glutaminase activity | O94925 | GLS enzymatic activity, qHTS titration | Potency, µM (doses to about 45.5 µM), for the others: top-dose activity change, negative = inhibition, hits mostly inhibitors | actives 0.21% (n = 410,000) | AID 624170; also: potency is read from the fitted curve at half-maximal effect; % is scaled to controls: 0 for no effect and ±100 for the full control effect
Target sequence (O94925 whole entry, looked up, canonical isoform): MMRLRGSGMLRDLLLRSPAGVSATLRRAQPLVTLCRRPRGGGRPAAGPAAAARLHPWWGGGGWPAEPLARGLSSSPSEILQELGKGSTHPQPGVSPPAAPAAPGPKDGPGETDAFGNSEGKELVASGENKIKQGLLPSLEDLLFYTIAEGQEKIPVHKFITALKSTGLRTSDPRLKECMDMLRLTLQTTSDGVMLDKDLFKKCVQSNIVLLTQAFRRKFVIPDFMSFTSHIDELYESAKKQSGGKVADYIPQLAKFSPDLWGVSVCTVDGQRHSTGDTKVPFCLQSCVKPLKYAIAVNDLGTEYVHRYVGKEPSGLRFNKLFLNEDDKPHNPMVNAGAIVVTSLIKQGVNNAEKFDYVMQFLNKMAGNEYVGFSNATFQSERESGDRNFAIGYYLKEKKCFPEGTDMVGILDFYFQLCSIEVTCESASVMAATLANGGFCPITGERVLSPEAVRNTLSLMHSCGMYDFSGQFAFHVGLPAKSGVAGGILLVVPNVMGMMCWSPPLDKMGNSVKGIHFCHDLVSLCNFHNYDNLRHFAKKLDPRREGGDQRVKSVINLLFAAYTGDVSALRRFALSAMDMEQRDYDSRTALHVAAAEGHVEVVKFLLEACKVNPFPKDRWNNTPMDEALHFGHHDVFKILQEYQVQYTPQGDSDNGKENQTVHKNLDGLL
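Glutamate formation by hKGA was monitored fluorometrically using coupled glutamate oxidase, HRP and Amplex Red. Substrate was added as 1 mM L-glutamine solution; incubation was 30 min at RT after an initial read.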
Pol eta inh-1: inhibitors of human DNA polymerase eta. Q9Y253. recombinant Pol eta, fluorescent DNA replication assay. Potency, µM (top dose mostly 114 µM), without a hit: at the highest dose activity change, negative = inhibition, most hits filed as inhibitors. actives 1.2% (n = 390,000). AID 588591; also: potency is read from the fitted curve at half-maximal effect; % is scaled to controls: 0 for no effect and ±100 for the full control effect
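Pol eta (10 nM) was preincubated with compounds for 15 min at room temperature, after which fluorescent replication substrate (50 nM final) was added to start the reaction. Fluorescence was read kinetically at 0 and 10 min.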
Pol kappa inh-1: DNA polymerase kappa (human) inhibition | Q9UBT6 | purified Pol kappa, fluorescent DNA synthesis assay, 10 min | Potency, µM (doses to about 107 µM), for the others: at the highest dose activity, negative = inhibition, actives largely listed as inhibitors | actives 0.53% (n = 400,000) | AID 588579; also: potency is read from the fitted curve at half-maximal effect; % is scaled to controls: 0 for no effect and ±100 for the full control effect
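Kinetic fluorescence screen: compound preincubated 15 min RT with 10 nM enzyme; 50 nM substrate (final) initiates; reads at 0/10 min.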
Pol beta inh-2: Validate hits inhibiting human DNA polymerase beta. AID 540280. actives 87% (n = 250). Pol beta primer extension/strand displacement, fluorescence kinetic. Potency, µM, hits mostly inhibitors. shares compounds with Pol beta inh-1; calls by dose curve; also: potency is read from the fitted curve at half-maximal effect
Klenow counter: Klenow polymerase inhibition, pol beta selectivity check | shares compounds with Pol beta inh-1 | Klenow exo- polymerase counter-screen, fluorescent DNA substrate | activity change, negative = inhibition, % at 57.1 µM | 250 tested, under 10 active
HIV RT inh: inhibits HIV-1 reverse transcriptase in counter-screen | shares compounds with Pol beta inh-1 | HIV-1 RT polymerase activity, counter-screen | activity % (negative = inhibition, positive = activation), % at 57.1 µM | 250 tested, under 10 active | AID 540301
POLB valid: validation of human DNA polymerase beta inhibitors; inhibition, % at 10 µM; shares compounds with Pol beta inh-1; actives 91% (n = 110); radiolabeled primer extension gel assay, phosphorimager;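 active = inhibition at 10 µM of 30% or more; inconclusive = no clear call, values can overlap the other calls; inactive = inhibition at 10 µM under 30%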
POLI cherry-pick: Human Pol iota inhibitor confirmatory assay | shares compounds with Pol kappa inh-1 | Pol iota primer extension, TAMRA/BHQ fluorescence | Potency, µM, usual class: inhibitors | actives 77% (n = 1,500); also: potency is read from the fitted curve at half-maximal effect
Pol kappa inh-2: Pol kappa (human) inhibition, cherry-pick confirmation. purified Pol-kappa, fluorescent strand-displacement substrate. actives 76% (n = 920). Potency, µM, actives largely listed as inhibitors. shares compounds with Pol eta inh-1. AID 720501; also: potency is read from the fitted curve at half-maximal effect
Pol eta inh-2: Pol eta (human) inhibition, cherry-pick confirmation; shares compounds with Pol eta inh-1; Pol eta primer extension, TAMRA/BHQ fluorescence, 10 min; Potency, µM, most hits filed as inhibitors; actives 64% (n = 2,600); AID 720502; also: potency is read from the fitted curve at half-maximal effect
Numbers without * were called inactive; ? = inconclusive; · = no result given; [ ] = dose if it differs, or a comment. Unless noted, calls follow the shape of the dose curve; as a rule, active = well fitted curve in the direction sought with a large enough effect; inconclusive = small, poorly fitted or top-dose-only effect, or another doubt; inactive = no such curve, though single readings can be large; an effect the other way counts as inactive or inconclusive.

SMILES	Pol beta inh-1	APEX1 inh	Pol iota inh	GLS inhibitor	Pol eta inh-1	Pol kappa inh-1	Pol beta inh-2	Klenow counter	HIV RT inh	POLI cherry-pick	Pol eta inh-2	others
COc1ccc(OC)c(/C=N/NC(=O)c2[nH]ncc2Br)c1	37%	16%	-7%[58.9 µM]	-14%	-20%	-3%	·	·	·	·	·
O=C(CNc1ccc2ccccc2c1)N/N=C/c1ccc(C(=O)O)cc1	10%	4%	?	11%	1%	?	·	·	·	·	·
COc1nc(NCCc2ccc(OC)c(OC)c2)nc(Nc2ccccc2)n1	3%	34%	151%	1%	-5%	-15%	·	·	·	·	·
CC12CN3CC(C)(CN(C1)C3c1ccc([N+](=O)[O-])o1)C2=O (stereo unspecified)	8%	13%	13%	5%	3%	4%[60.1 µM]	·	·	·	·	·
O=C(Nc1nc(-c2cc3ccccc3oc2=O)cs1)c1ccco1	8.9µM*	6%	-12%	6%	?	-9%	20*	-20	43	?	·	POLB valid=41*
C/C(=N\NC(=O)CNc1cccc2ccccc12)c1ccccc1	4%	2%	29%	8%	-22%	1%	·	·	·	·	·
O=C(CSc1n[nH]c(-c2ccccc2)n1)c1ccc(O)c(O)c1	16µM*	?	18µM*	-5%	40µM*	25µM*	32*	-28	?	·	·	POLB valid=25
O=C(NCCc1ccccc1F)C1CCCN1S(=O)(=O)c1ccccc1 (stereo unspecified)	27%	-3%	7%	2%	-5%	-2%	·	·	·	·	·
O=c1c2c3c(sc2[nH]c(=S)n1Cc1ccco1)CCC3	8.9µM*	?	18µM*	-2%	20µM*	?	16*	-12	-3	42*	43*
O=C(/C=C/c1ccccc1Cl)Nc1ccc2c(c1)C(=O)NC2=O	8.9µM*	13µM*	?	-15%	?	?	14*	-3	24	?	·
O=C(/C=C\c1ccco1)c1ccc(NC(=O)c2ccco2)cc1	10µM*	?	35µM*	4%	?	?	35*	-24	16	67*	?	POLB valid=78*
COc1cc(/C=C(/C#N)c2nc3ccccc3[nH]2)ccc1Oc1ncccc1[N+](=O)[O-]	13µM*	0%	?	5%	?	-41%	13*	-7	10	?	·
Cc1ccc(-n2cccc2/C=C2/C(=N)N3C(=NC2=O)SN=C3S(C)(=O)=O)cc1	16µM*	?	18µM*	18%	32µM*	?	16*	-24	19	84*	67*
